# About 1,100 (48%) of roughly 2,300 compounds were called active. The set was probably picked from earlier hits. Some of the results follow. Potency and affinity values are given separately. Unmarked numbers belong to inactive results. The rule behind the calls is not given here.
# Assay: S. typhi counter-screen signal inhibition – fluorescence, 4 h, counter-screen for PhoP regulon inhibitor project, dose response (AID 2384)
# Settings: S. typhi GFP reporter counter-screen; series mostly up to 150 µM; inhibition: at the top concentration
row,Compound,inhibition
1,CCOc1ccc(Cl)cc1/C=N/O,26%
2,COc1ccccc1/C=C/C(=O)Nc1cccc(C(C)=O)c1,33.4%
3,COc1ccc2c(c1)CC1(CN2C)C(=O)NC(=O)N(CCc2ccccc2)C1=O (stereo not drawn),21.6%
4,CCOC(=O)c1nc2cc3n(c(CC(C)C)c-2c1C)CC(C)=C3C,35.8%
5,CC(C)Oc1ccc(N2CC(C(=O)Nc3ccccc3F)CC2=O)cc1 (stereo not drawn),4.81%
6,CCOC(=O)c1ccc(N2Cc3ccccc3C2=NC(=O)c2cccc([N+](=O)[O-])c2)cc1,-24.8%
7,CCOc1ccc(N2CC(C(=O)OCC(=O)NCc3ccccc3)CC2=O)cc1 (stereo not drawn),10.8%
8,COc1ccc2nc(NC(=O)C3CC(=O)N(c4ccccc4)C3)sc2c1 (stereo not drawn),-6.56%
9,COc1ccc(Nc2c3c(nc4ccc(C)cc24)CCC3)cc1,19%
10,COc1cccc(-c2ccc(SCc3ccccn3)nn2)c1,0.91%
11,COc1ccccc1-c1nc(C(F)(F)F)c(OC)o1,-18.3%
12,Cc1cc(C)cc(NC(=O)CSc2nnc(CNC(=O)c3cccs3)o2)c1,-13.1%
13,Cc1ccc(CSc2nc3c(c(=O)[nH]2)CCC3)cc1,2.42%
14,COc1cc(CNCCCN2CCOCC2)c(Br)cc1OCC(=O)Nc1ccccc1C,30.8%
15,Cc1ccc(C)c(OCC(=O)Nc2cccc(C(=O)O)c2)c1C,8.53%
16,Fc1cccc(Cl)c1CSc1ccc(-c2ccco2)nn1,-38.2%
17,Cc1cccc(CSCCNC(=O)COc2ccc(Cl)cc2)c1,7.31%
18,CCC(Oc1ccccc1)C(=O)Nc1nnc(S(=O)(=O)N2CCCCC2)s1 (stereo not drawn),-24.2%
19,ON=C1/C(=N\O)CC2(C/C1=N/O)OCCO2,9.69%
20,O=C(NCCOc1ccccc1)c1ncn[nH]1,21.1%

row,Compound,inhibition
1,CC(C)(C)c1ccc(OCCNC(=S)Nc2ccccc2)cc1,-4.71%
2,O=C(N/N=C/c1cccnc1)c1ccc([N+](=O)[O-])cc1Cl,18.8%
3,O=C(O)COc1ccccc1/C=N/NC(=O)c1cccc(S(=O)(=O)N2CCOCC2)c1,-4.06%
4,Cc1noc(C)c1S(=O)(=O)N1CCC(Cc2ccccc2)CC1,-13.9%
5,O=C(N/N=C/c1ccco1)c1cccc(NC(=O)c2cccc(Cl)c2)c1,-0.93%
6,O=[N+]([O-])c1ccc2oc(C3CCCCC3)nc2c1,0%
7,Cc1cccc(C(=O)NCCC(=O)Nc2ccc(F)c([N+](=O)[O-])c2)c1,21.8%
8,CC(C)=CCN1CCN(Cc2nc(-c3ccccc3)cs2)CC1CCO (stereo not drawn),6.37%
9,CCO[C@H]1OC(C(=O)O)=C[C@@H](c2ccccc2)[C@@H]1CCCO,1.28%
10,Cc1cccc2cc(C(c3nnnn3Cc3ccccc3)N3CCN(C)CC3)c(=O)[nH]c12 (stereo not drawn),6.04%
11,O=C(NC1=NCCS1)c1cccc2ccccc12,-9.46%
12,O=C1CCCC2=C1C(c1ccncc1)Nc1ccccc1N2 (stereo not drawn),-4.56%
13,CCn1nnnc1NCc1cccc(Cl)c1,-8.55%
14,Clc1ccc(Nc2nc(C3CC3)cs2)cc1,16.3%
15,CCN(CC(=O)Nc1ccc(C(=O)OC)cc1)C1CCCCC1,15.5%
16,CC(c1ccccc1)(c1ccccc1)c1ccncc1,-5.37%
17,COc1ccc(C2C(C(=O)NCc3cccnc3)c3ccccc3C(=O)N2C)cc1OC (stereo not drawn),13%
18,C1=Nc2ccccc2CN1c1ccccc1,30.4%
19,CCC(Sc1nc2ccncc2[nH]1)C(=O)Nc1ccc(C)c(Cl)c1 (stereo not drawn),-0.03%
20,Cc1cc(C(=O)Nc2cccnc2)on1,-13.8%

row,Compound,inhibition
1,CCCCNC(=O)CCC(=O)Nc1ccc2nc(N3CCC(C)CC3)cc(C)c2c1,-2.01%
2,Cc1cc(N2CCN(C3CCCCC3)CC2)nc2cccc(O)c12,21.7%
3,COc1cccc2[nH]c3c(N4CCN(Cc5ccc6c(c5)OCO6)CC4)ncnc3c12,29.9%
4,CCn1c(O)c(N=NC(=O)CNC(=O)/C=C/c2ccco2)c2ccccc21,-2.56%
5,COc1ccc2[nH]cc(C(=O)CCl)c2c1,12%
6,O=C(Cc1ccc(F)cc1)NC1CCCC1,9.26%
7,O=C(NC1CCCCC1)c1ccc(S(=O)(=O)NCc2cccnc2)cc1,-16.9%
8,Cn1ncc(N=Cc2ccccc2O)c1C(=O)N1CCOCC1,9.29%
9,Cc1ccc(C)c(OCc2ccc(C(=O)NN)o2)c1,1.74%
10,Cc1nc(-c2ccc(C(=O)N3CCOCC3)cc2)cs1,0.47%
11,CCOc1ccc(OCCSc2nc3ccccc3[nH]2)cc1,2.54%
12,CCOc1ccc(NC(=S)Nc2cc(C)[nH]n2)cc1,4.04%
13,Cc1cc(NS(=O)(=O)c2ccc(NC(=S)NC(=O)c3cccnc3)cc2)no1,2.76%
14,O=S(=O)(Nc1ncccn1)c1ccc(NC(=S)Nc2cccc(Cl)c2)cc1,-59.1%
15,Cc1ccc(NC(=O)OCc2cccs2)cc1,25.9%
16,CC1CCCC(NC(=O)COC(=O)Cc2c[nH]c3ccccc23)C1C (stereo not drawn),6.25%
17,Cc1ccc(-c2c(C)n([O-])c3c([n+]2=O)CCCC3)o1,12.3%
18,COc1ccccc1OCc1nnc(SCC(=O)NCc2ccco2)n1Cc1ccco1,-6.42%

# From PubChem BioAssay AID2384 (Southern Research Specialized Biocontainment Screening …, 2010)
